# Source: PubChem BioAssay (Tox21)
# Values without a mark were called inactive. Entries that show only a call come without a potency. Activity calls are given as the source filed them. Calls follow the shape of the dose curve; as a rule, active = well fitted inhibition curve with a large enough effect in the repeat runs (not every such curve was filed as active); inconclusive = weak or mixed curves; inactive = flat fitted curve, though single readings scatter.
# Target: Thyrotropin-releasing hormone receptor (Homo sapiens) (UniProt P34981)
# Sequence (P34981 whole entry, looked up): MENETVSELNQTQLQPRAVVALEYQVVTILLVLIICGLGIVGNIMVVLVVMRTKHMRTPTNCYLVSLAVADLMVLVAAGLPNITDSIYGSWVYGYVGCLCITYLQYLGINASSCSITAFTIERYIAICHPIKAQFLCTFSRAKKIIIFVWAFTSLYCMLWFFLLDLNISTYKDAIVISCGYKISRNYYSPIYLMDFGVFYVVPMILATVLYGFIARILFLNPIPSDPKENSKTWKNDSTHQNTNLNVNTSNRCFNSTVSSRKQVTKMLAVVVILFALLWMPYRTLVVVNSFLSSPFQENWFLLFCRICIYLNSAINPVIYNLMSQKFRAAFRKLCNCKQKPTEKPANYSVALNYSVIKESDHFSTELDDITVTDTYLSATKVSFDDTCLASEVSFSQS
# Assay: qHTS assay to identify small molecule antagonists of the thyrotropin-releasing hormone receptor (TRHR) signaling pathway (AID 1346877)
# Details: TRHR-HEK293, TRH-induced calcium fluorescence, antagonist mode; series mostly up to 51.3 µM
# Description: National Center for Advancing Translational Sciences [NCATS]
# NIH Chemical Genomics Center [NCGC]
# U.S. Environmental Protection Agency [EPA]
# National Institutes of Environmental Health Sciences [NIEHS]
# National Toxicology Program [NTP]
# U.S. Food and Drug Administration [FDA]
# Thyrotropin-releasing hormone (TRH) receptor (TRHR) is a G-protein-coupled receptor which binds the tripeptide thyrotropin releasing hormone. TRHR is found in the brain and, when bound by TRH, acts (through phospholipase C) to increase intracellular inositol trisphosphate. It plays a crucial role in the anterior pituitary where it controls the synthesis and secretion of thyroid stimulating hormone and prolactin. The TRHR-Hek293 assay is a cell-based assay, and it has the potential to screen G protein-coupled receptors. A compound/drug can either activate (agonist) or suppress (antagonist) GPCRs that can be monitored by levels of intracellular calcium. In this assay, the Tox21 10K compound library was screened to identify potential TRHR antagonists.
# Tox21 Assay Protocol Summary:
# The TRHR-Hek293 cells were dispensed at 1500cells/4uL/well in 1536-well black-clear bottom plates using a Multidrop dispenser. After the assay plates were incubated at a 37 C/5% CO2 incubator for 18 hours, 4 uL of Dye-Loading Solution was added to each well. The plates were incubated at 37 C for 2 hours. For agonist mode, 23 nL of compounds dissolved in DMSO, positive controls or DMSO only was transferred to the assay plate by a pin tool. The fluorescence intensity in the plates was measured using FDSS 7000EX kinetic plate reader for 3 min at 1 sec intervals. For antagonist mode, 23 nL of compounds dissolved in DMSO, positive controls or DMSO only was transferred to the assay plate by a pin tool. After 5 min incubation at room temperature, 1 uL of TRH was added on the top of the cell/compound mixtures to achieve a final agonist concentration of 1 nM. The fluorescence intensity in the plates was measured using FDSS 7000EX kinetic plate reader for 3 min at 1 sec intervals. Each test compound was measured at 15 concentrations and in triplicates.
# Potency is read from the fitted curve at half-maximal effect.
SMILES,Potency,"activity, negative = inhibition"
CCC(C)C(=O)OC (stereo not given),inactive,–
O=C(O)CC(=O)O,inactive,–
O=S(O)O,–,0.51% [at 10.5 µM]
CCO[Si](CCCSSSSCCC[Si](OCC)(OCC)OCC)(OCC)OCC,inactive,–
CN1CN(C)CN(C)C1,inactive,–
[O]=[Zr],inactive,–
C1CC(COCC2CO2)CCC1COCC1CO1 (stereo not given),inactive,–
CCCCCCCC/C=C\CCCCCCCC(=O)N(C)CC(=O)O,inactive,–
O=CC1CC1,inactive,–
O=C1c2c(O)ccc(O)c2C(=O)c2c(NCCNCCO)ccc(NCCNCCO)c21,inactive,–
O=C1NCCN1CCN1CCC(c2cn(-c3ccc(F)cc3)c3ccc(Cl)cc23)CC1,inactive,–
Cc1cncc(C)c1,inactive,–
CCc1cccc(CC)c1N(COC)C(=O)CS(=O)(=O)O,inactive,–
CCCC(C)CCC(C)=O (stereo not given),inactive,–
CCc1cccc(CC)c1NC(=O)C(=O)O,inactive,–
CCCOc1sc(C(=O)N2CCC(c3cc(CN)ccc3F)CC2)c(C)c1Br,27.6 µM (active),–
CCOCN(C(=O)CS(=O)(=O)O)c1c(C)cccc1CC,inactive,–
COC(=O)NCCC[Si](OC)(OC)OC,inactive,–
CCCCCCCOC(=O)c1ccccc1C(=O)OCCCCCCC,inactive,–
CCCCOC(=O)C(C)CC (stereo not given),inactive,–

SMILES,Potency,"activity, negative = inhibition"
CC(C)N=C(N)/N=C(\N)Nc1ccc(Cl)cc1,inactive,–
CCCCCCCCCCCCCOP(=O)(O)O,inactive,–
CS(C)(=O)=O,inactive,–
COCC(=O)O[C@]1(CCN(C)CCCc2nc3ccccc3[nH]2)CCc2cc(F)ccc2[C@@H]1C(C)C,inactive,–
Clc1ccccc1CN1CCc2sccc2C1,inactive,–
CC(C)=CC1CC(C)CCO1 (stereo not given),inactive,–
CC1CCCNC1 (stereo not given),inactive,–
O=C(O)CCCCCCC(=O)O,inactive,–
CCCCOc1ccc(C(=O)CCN2CCCCC2)cc1,inactive,–
c1cc(OCC2CO2)cc(OCC2CO2)c1 (stereo not given),inactive,–
CC[N+](CC)(CC)Cc1ccccc1,inactive,–
CCCCN(C)C,inactive,–
O=S(=O)(O)c1cc(S(=O)(=O)O)c2ccc3c(S(=O)(=O)O)cc(S(=O)(=O)O)c4ccc1c2c43,–,-5.39% [at 10.5 µM]
CCOC(=O)COc1ccc(C)cc1,inactive,–
CN(C)CCCN1c2ccccc2CCc2ccccc21,inactive,–
CC1=CP(=O)(c2ccccc2)CC1 (stereo not given),inactive,–
COc1ccccc1OCCNCC(O)COc1cccc2[nH]c3ccccc3c12 (stereo not given),inactive,–
CCC(=O)OCCc1ccccc1,inactive,–
O=C(NO)c1ccccc1,inactive,–
C=C(C)CCCC,inactive,–
